Results filed as inconclusive are left out. Active and inactive are the calls of the source. The calls were made as follows, unless noted: active = hit-call score of the fitted dose curve at least 0.9, where 1 is the maximum; inconclusive = response in the unintended direction; inactive = score below 0.9.
What was measured:
[1] = biological target: Cellular tumor antigen p53 (Homo sapiens) (UniProt P04637); experiment: TOX21_p53_BLA_p2_ratio: Tox21 HCT-116 p53 Agonism Beta-lactamase Assay, Ratio, Phase 2 (AID 2283592)
Sequence of Cellular tumor antigen p53 (Homo sapiens) (P04637 whole entry, looked up): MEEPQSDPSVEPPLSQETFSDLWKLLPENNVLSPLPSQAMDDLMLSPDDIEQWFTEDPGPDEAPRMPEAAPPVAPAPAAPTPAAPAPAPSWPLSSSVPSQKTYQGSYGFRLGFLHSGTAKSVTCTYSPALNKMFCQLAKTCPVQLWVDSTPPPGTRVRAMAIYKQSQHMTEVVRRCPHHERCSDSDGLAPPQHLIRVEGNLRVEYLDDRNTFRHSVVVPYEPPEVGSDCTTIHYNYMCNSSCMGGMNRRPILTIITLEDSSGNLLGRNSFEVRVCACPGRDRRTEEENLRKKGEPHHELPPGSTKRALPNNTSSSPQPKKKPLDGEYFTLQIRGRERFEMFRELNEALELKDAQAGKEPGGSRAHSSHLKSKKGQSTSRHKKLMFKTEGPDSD
Method in brief: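 HCT116 cells carrying a p53-responsive beta-lactamase reporter were plated, incubated 5 h at 37C, then dosed with compounds in DMSO (217-fold dilution) for 16 h. CCF4-AM substrate was added for 2 h at room temperature; the 460/530 nm emission ratio gave gain-of-signal activity relative to DMSO.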

[2] = TOX21_p53_BLA_p3_viability: Viability Assessment in the Tox21 HCT-116 p53 Agonism Beta-lactamase Assay, Phase 3 (AID 2283593);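 also: cells exposed to compound for 16 h before reading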
Method in brief: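 HCT116 cells, 4000/well, dosed 5 h after plating by pin transfer (217-fold dilution from DMSO stock) and incubated 16 h at 37C, 5% CO2. Viability read as ATP luminescence with CellTiter-Glo after 30 min at room temperature.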

[3] = TOX21_p53_BLA_p4_viability: Viability Assessment in the Tox21 HCT-116 p53 Agonism Beta-lactamase Assay, Phase 4 (AID 2283597);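 also: hits lower the luminescence signal meaning cytotoxicity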
Method in brief: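 HCT116 p53-bla cells (4000/well) rested 5 h at 37C, then received compounds in DMSO (217-fold dilution) for 16 h at 37C, 5% CO2. CellTiter-Glo was added after the CCF4-AM read, and luminescence was read after 30 min at room temperature.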

[4] = TOX21_p53_BLA_p5_viability: Viability Assessment in the Tox21 HCT-116 p53 Agonism Beta-lactamase Assay, Phase 5 (AID 2283600)
Method in brief: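 Cells were plated at 4000/well, rested 5 h at 37C, then given compounds in DMSO (217-fold dilution) for 16 h at 37C, 5% CO2. Following the CCF4-AM beta-lactamase read, CellTiter-Glo was added and luminescence was read after 30 min at room temperature.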

[5] = biological target: Cellular tumor antigen p53 (Homo sapiens) (UniProt P04637); experiment: TOX21_p53_BLA_p4_ratio: Tox21 HCT-116 p53 Agonism Beta-lactamase Assay, Ratio, Phase 4 (AID 2283601)
Method in brief: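 HCT-116 p53 beta-lactamase reporter cells (4000/well) preincubated 5 h, then compound (217-fold dilution of DMSO stock) for 16 h at 37C. CCF4-AM substrate added 2 h at room temperature; 460/530 nm emission ratio fitted upward versus DMSO.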

[6] = biological target: Cellular tumor antigen p53 (Homo sapiens) (UniProt P04637); experiment: TOX21_p53_BLA_p3_ratio: Tox21 HCT-116 p53 Agonism Beta-lactamase Assay, Ratio, Phase 3 (AID 2283596)
Method in brief: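 HCT116 p53-bla cells (4000/well) given compound in DMSO (217-fold dilution) after 5 h, incubated 16 h at 37C. CCF4-AM substrate 2 h at room temperature; 460/530 nm emission ratio, gain fitted against DMSO.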

[7] = biological target: Cellular tumor antigen p53 (Homo sapiens) (UniProt P04637); experiment: TOX21_p53_BLA_p5_ratio: Tox21 HCT-116 p53 Agonism Beta-lactamase Assay, Ratio, Phase 5 (AID 2283599)
Method in brief: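 HCT-116 p53-bla cells (4000/well) plated 5 h, dosed with compound (217-fold DMSO dilution) for 16 h at 37 C; CCF4-AM substrate 2 h at room temperature. Activity is the 460/530 nm emission ratio (405 nm excitation), fitted in gain-of-signal direction versus DMSO.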

[8] = biological target: PGR (gene 5241) (UniProt P06401); experiment: TOX21_PR_BLA_Followup_Agonist_ratio: Tox21 HEK293 Progesterone Receptor (PR) Agonism Beta-lactamase Follow-Up Assay, Ratio (AID 2283933)
Sequence of PGR (gene 5241) (P06401 whole entry, looked up): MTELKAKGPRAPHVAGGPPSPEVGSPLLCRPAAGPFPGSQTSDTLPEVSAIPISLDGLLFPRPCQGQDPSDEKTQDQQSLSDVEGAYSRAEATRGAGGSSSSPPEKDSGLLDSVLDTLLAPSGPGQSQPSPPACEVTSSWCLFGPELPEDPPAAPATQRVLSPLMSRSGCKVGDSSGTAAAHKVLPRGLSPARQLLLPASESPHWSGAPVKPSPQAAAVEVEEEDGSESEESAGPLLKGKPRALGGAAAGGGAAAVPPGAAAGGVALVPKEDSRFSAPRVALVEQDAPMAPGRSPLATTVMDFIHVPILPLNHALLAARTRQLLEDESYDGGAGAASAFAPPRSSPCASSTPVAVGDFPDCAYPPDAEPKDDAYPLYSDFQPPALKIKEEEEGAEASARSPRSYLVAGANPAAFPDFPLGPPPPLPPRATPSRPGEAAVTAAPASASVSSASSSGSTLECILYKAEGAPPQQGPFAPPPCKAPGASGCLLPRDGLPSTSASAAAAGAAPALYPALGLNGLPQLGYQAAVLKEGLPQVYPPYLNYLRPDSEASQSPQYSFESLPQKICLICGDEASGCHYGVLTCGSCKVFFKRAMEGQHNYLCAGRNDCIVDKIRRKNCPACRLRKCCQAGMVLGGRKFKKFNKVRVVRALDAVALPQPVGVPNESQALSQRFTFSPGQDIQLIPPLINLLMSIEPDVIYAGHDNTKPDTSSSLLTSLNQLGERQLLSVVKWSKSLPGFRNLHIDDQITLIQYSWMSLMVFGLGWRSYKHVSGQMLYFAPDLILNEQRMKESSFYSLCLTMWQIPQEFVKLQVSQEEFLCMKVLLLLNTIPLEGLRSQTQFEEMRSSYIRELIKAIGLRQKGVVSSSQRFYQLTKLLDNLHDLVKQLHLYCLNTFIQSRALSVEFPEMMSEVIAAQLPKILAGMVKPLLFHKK
Method in brief: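 Agonist-mode follow-up in HEK293T cells carrying a UAS-driven beta-lactamase reporter, grown in 2% charcoal-stripped serum. Compounds act for 16 hr; activity is the ch2/ch1 cleavage ratio, with same-well CellTiter-Glo viability run in parallel.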

[9] = biological target: PGR (gene 5241) (UniProt P06401); experiment: TOX21_PR_BLA_Followup_Antagonist_ratio: Tox21 HEK293 Progesterone Receptor (PR) Antagonism Beta-lactamase Follow-Up Assay, Ratio (AID 2283934);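 also: PR-UAS-bla HEK293T cells stimulated with 1 nM R5020 agonist for 16 hr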
Method in brief: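 Antagonist mode used 1 nM R5020 (final) as agonist on a beta-lactamase reporter line in HEK293T cells. Activity was taken from the substrate cleavage ratio after 16 hr exposure.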

[10] = TOX21_PR_BLA_Followup_Agonist_viability: Viability Assessment in the Tox21 HEK293 Progesterone Receptor (PR) Agonism Beta-lactamase Follow-Up Assay (AID 2283935);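 also: signal loss means lower viability so actives are cytotoxic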
Method in brief: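 Multiplexed viability counter-screen: ATP-coupled luciferase signal measured after 30 min at room temperature, following 16 hr compound treatment of PR-UAS-bla HEK293T cells grown in charcoal-stripped serum.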

[11] = biological target: PGR (gene 5241) (UniProt P06401); experiment: TOX21_PR_LUC_Followup_Antagonist: Tox21 HEK293 Progesterone Receptor (PR) Antagonism Luciferase Follow-Up Assay (AID 2283938);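 also: curve fitted upward as signal gain over DMSO baseline despite antagonist label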
Method in brief: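 HEK293-PR-A-luc cells were precultured 5 days in medium with 10% charcoal-stripped FBS, seeded 3,000/well, then exposed to compounds in DMSO for 16 h at 37C. Luciferase was read by ONE-Glo luminescence after 30 min at room temperature.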

[12] = TOX21_PR_LUC_Followup_Antagonist_viability: Viability Assessment in the Tox21 HEK293 Progesterone Receptor (PR) Antagonism Luciferase Follow-Up Assay (AID 2283940)
Method in brief: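 Cellular ATP, measured with luciferase-coupled CellTiter-Glo, served as the viability endpoint after HEK293-PR-A-luc cells were exposed to test compounds for 16 h at 37C.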

[13] = TOX21_PR_LUC_Followup_Agonist_viability: Viability Assessment in the Tox21 HEK293 Progesterone Receptor (PR) Agonism Luciferase Follow-Up Assay (AID 2283941);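 also: loss of signal means cytotoxicity so actives lower viability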
Method in brief: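 Luminescent ATP quantitation (CellTiter-Glo) serves as the read-out; a drop flags cytotoxic compounds. Cells are HEK293-PR-A-luc grown in 10% charcoal-stripped FBS, plated 3,000/well, and exposed to compound for 16 h.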

[14] = UKN5_HCS_SBAD2_cell_viability: Viability Assessment in the University of Konstanz (UKN) Leist Lab Neurite Outgrowth Assay in human iPSC-derived immature Dorsal Root Ganglia Neurons (UKN5) (AID 2284056; active = hit-call score of the fitted dose curve at least 0.9, where 1 is the maximum; inactive = score below 0.9)
Method in brief: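 iPSC-derived immature peripheral neurons (SBAD2) seeded on Matrigel with CHIR99021, SU5402 and DAPT, dosed 1 h later for 24 h. Viability from Hoechst H-33342 and calcein-AM live staining, high-content imaging; bidirectional fit versus DMSO.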

[15] = UKN5_HCS_SBAD2_neurite_outgrowth: University of Konstanz (UKN) Leist Lab Neurite Outgrowth Assay in human iPSC-derived immature Dorsal Root Ganglia Neurons (UKN5) (AID 2284070; active = hit-call score of the fitted dose curve at least 0.9, where 1 is the maximum; inactive = score below 0.9); details: actives raise or lower the signal
Method in brief: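 SBAD2 neurons, 24 h compound treatment, calcein-AM neurite area via HCS imaging; DMSO baseline, gain or loss of signal.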

[16] = UKN2_HCS_IMR90_neural_migration: University of Konstanz (UKN) Leist Lab Neural Crest Cell Migration Assay in human induced IMR90 Pluripotent Stem Cells (UKN2) (AID 2284204; active = hit-call score of the fitted dose curve at least 0.9, where 1 is the maximum; inactive = score below 0.9); details: actives raise or lower the signal
Method in brief: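 iPSC-derived IMR90 neural crest cells seeded around stoppers on PLO/laminin/fibronectin; migration started in N2-S medium with EGF/FGF, compounds added after 24 h for 24 h. Migration into cell-free area imaged after calcein-AM/Hoechst staining; bidirectional fit versus DMSO.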

[17] = UKN4_HCS_LUHMES_neurite_outgrowth: University of Konstanz (UKN) Leist Lab Neurite Outgrowth Assay in human LUHMES cells (UKN4) (AID 2284206; active = hit-call score of the fitted dose curve at least 0.9, where 1 is the maximum; inactive = score below 0.9); details: actives raise or lower the signal
Method in brief: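 2-day-differentiated LUHMES, 24 h cpd exposure, live calcein-AM + H-33342 stain, HCS fluorescence imaging of neurite area; DMSO = baseline, bidirectional fit.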

[18] = UKN4_HCS_LUHMES_cell_viability: Viability Assessment in the University of Konstanz (UKN) Leist Lab Neurite Outgrowth Assay in human LUHMES cells (UKN4) (AID 2284232; active = hit-call score of the fitted dose curve at least 0.9, where 1 is the maximum; inactive = score below 0.9)
Method in brief: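 Human dopaminergic-model LUHMES neurons were exposed to chemicals for 24 h after a 2-day differentiation. Viability was scored by imaging Hoechst H-33342 staining, with activity fitted in both directions relative to DMSO controls.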

[19] = UKN2_HCS_IMR90_cell_viability: Viability Assessment in the University of Konstanz (UKN) Leist Lab Neural Crest Cell Migration Assay in human induced IMR90 Pluripotent Stem Cells (UKN2) (AID 2284233; active = hit-call score of the fitted dose curve at least 0.9, where 1 is the maximum; inactive = score below 0.9;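 also: viability of neural crest cells differentiated from IMR90 iPSC measured by calcein-AM fluorescence imaging; cells exposed to compound for 24 h after a 24 h migration phase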)
Method in brief: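 Neural crest cells derived from IMR90 iPSC migrate into a stopper-free zone for 24 h in EGF/FGF medium, then are exposed to compound for 24 h. Viability assessed by calcein-AM and Hoechst staining with high-content imaging, fitted bidirectionally versus DMSO.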

Measured: AC50

CCCCc1ccc(C(=O)O)nc1
inactive: [1] | [2] | [3] | [4]

C[N+]1(C)[C@@H]2CC[C@H]1CC(OC(=O)c1c[nH]c3ccccc13)C2 (some centres undefined)
inactive: [1] | [2] | [3] | [4] | [5]

Cn1cc[n+](C)c1 (tested in a mixture with another compound)
inactive: [1] | [2] | [3] | [4]

Nc1nc(N)nc(N)n1
inactive: [1] | [2] | [6] | [7] | [5]

C[N+](C)(C)CCOC(=O)C(O)(c1ccccc1)c1ccccc1
inactive: [1] | [2] | [3] | [4] | [5]

Clc1cc(Cl)c(-c2cc(Cl)c(Cl)cc2Cl)cc1Cl
inactive: [1] | [2] | [7] | [4] | [5]

Cn1cc(C2=C(c3cn(C4CCN(Cc5ccccn5)CC4)c4ccccc34)C(=O)NC2=O)c2ccccc21
inactive: [1] | [2] | [7] | [5]

O=C(C[C@@H]1NCCC[C@H]1O)Cn1cnc2cc(Br)c(Cl)cc2c1=O
inactive: [1] | [2] | [3] | [4] | [5]

CC1N=C(N)OC1c1ccccc1 (centres undefined)
inactive: [1] | [2] | [6] | [4] | [5]

CCC(=O)O[C@H]1[C@@H](N2CCCCC2)C[C@H]2[C@@H]3CC[C@H]4C[C@H](OC(C)=O)[C@@H](N5CCCCC5)C[C@]4(C)[C@H]3CC[C@@]21C
inactive: [1] | [2] | [6] | [4]

C=C1C[C@@H]2[C@H](CC[C@]3(C)C(=O)CC[C@@H]23)[C@@]2(C)C=CC(=O)C=C12
inactive: [1] | [2] | [6] | [8] | [10] | [11] | [12] | [13]
active: [9] 23 µM

CC(C)Br
inactive: [1] | [2] | [3]

Cc1ccc2c(c1)[C@]13CCCC[C@@H]1[C@H](C2)N(C)CC3
inactive: [1] | [2] | [5]

CNC(C)Cc1ccc2c(c1)OCO2 (centres undefined)
inactive: [1] | [6] | [3] | [7] | [14] | [15] | [16] | [17] | [18] | [19]

CCCC[n+]1cccc(C)c1
inactive: [1] | [6] | [7]

CCOP(=S)(OCC)SCCl
inactive: [1] | [6] | [3] | [4] | [5]
